Screening data deposited in PubChem BioAssay by several laboratories.
This is a sample that favours compounds with a hit; in the whole collection about 4.4% have one here.
Cav32 inh = inhibitors of human Cav3.2 T-type calcium channel; O95180; Cav3.2-expressing cells, Fluo-4 calcium fluorescence FDSS; stronger effect = lower value; B-score at 10 µM; 100,000 compounds, 4% hits; AID 449739;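 active = single-dose well whose peak fluorescence ratio is a statistical outlier from its plate by either plate-standardised score or position-corrected B-score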
Target sequence (O95180 whole entry, looked up): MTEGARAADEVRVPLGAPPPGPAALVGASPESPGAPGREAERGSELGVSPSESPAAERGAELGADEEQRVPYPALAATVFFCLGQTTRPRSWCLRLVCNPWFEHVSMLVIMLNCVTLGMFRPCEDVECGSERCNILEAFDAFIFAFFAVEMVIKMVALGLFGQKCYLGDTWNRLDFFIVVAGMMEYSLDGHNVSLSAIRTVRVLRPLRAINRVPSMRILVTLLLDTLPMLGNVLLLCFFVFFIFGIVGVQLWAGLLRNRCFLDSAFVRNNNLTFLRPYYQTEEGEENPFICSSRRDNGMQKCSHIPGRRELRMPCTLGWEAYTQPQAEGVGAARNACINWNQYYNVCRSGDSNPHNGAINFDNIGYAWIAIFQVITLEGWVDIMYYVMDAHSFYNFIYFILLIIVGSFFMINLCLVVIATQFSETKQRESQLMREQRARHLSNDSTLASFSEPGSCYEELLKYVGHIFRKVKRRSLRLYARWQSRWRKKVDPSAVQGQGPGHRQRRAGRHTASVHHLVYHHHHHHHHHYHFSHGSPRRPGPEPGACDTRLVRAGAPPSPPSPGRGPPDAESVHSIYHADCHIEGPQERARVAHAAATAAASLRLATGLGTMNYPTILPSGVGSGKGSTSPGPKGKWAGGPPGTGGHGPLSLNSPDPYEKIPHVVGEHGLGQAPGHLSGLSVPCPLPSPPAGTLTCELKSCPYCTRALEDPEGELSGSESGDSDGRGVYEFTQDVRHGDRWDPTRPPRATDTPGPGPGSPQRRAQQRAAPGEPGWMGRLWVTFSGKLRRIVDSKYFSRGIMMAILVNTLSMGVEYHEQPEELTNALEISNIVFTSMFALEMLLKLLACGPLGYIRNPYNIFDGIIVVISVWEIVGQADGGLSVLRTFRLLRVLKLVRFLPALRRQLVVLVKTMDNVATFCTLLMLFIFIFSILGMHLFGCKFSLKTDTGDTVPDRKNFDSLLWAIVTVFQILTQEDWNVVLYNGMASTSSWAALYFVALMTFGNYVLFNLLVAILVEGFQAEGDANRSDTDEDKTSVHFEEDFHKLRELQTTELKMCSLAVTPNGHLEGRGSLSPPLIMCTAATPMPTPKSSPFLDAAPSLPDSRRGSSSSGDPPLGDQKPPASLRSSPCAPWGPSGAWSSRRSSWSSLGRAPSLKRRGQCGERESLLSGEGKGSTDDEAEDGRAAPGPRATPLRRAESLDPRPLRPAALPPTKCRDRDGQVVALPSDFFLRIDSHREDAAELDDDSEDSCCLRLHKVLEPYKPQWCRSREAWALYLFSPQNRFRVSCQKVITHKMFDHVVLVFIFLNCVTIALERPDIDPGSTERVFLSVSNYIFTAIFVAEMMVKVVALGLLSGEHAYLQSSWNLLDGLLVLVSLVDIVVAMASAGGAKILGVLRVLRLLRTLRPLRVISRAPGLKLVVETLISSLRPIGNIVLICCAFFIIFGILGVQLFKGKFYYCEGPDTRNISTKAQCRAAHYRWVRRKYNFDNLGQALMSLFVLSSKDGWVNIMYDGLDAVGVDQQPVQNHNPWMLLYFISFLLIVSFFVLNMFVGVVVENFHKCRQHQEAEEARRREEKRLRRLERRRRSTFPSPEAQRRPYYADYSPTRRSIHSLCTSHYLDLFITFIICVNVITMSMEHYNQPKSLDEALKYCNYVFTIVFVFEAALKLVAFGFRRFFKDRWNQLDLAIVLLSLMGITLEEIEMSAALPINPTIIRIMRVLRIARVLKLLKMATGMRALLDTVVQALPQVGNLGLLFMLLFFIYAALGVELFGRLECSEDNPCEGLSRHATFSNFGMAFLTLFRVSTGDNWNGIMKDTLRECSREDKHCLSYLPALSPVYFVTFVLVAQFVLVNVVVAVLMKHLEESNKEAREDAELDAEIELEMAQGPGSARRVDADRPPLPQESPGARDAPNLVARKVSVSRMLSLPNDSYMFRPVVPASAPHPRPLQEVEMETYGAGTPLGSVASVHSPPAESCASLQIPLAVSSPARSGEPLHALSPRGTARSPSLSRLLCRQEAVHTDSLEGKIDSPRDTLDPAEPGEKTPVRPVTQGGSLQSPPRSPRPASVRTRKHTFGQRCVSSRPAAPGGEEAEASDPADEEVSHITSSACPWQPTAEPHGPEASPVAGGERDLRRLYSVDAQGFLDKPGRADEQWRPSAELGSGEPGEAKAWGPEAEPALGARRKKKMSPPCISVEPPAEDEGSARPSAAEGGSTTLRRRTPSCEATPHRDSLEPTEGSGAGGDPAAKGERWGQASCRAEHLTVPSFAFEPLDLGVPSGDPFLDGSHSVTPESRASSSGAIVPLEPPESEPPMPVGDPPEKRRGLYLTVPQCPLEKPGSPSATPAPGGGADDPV
NFkB transloc inh = blocks IL-1B driven NFkB nuclear translocation in HUVEC cells. 94,000 compounds, 0.43% hits. HUVEC IL-1B NFkB p65 nuclear translocation imaging. inhibition, % at 2 µM;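 active = inhibition above about 30% together with a positive call from visual inspection of the well image, limit read from the data; inconclusive = inhibition above a set limit but visual check negative; inactive = inhibition not above a set limit, visual check negative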;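 also: nuclear over cytoplasmic p65 intensity ratio measured by imaging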
IL1B NFkB pot = enhances IL-1B driven NFkB nuclear translocation; activation, % at 2 µM; 94,000 compounds, 0.3% hits; HUVEC IL-1B NFkB p65 nuclear translocation imaging;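 active = activation above 40%, about the mean plus 3 SD, also judged a hit on visual image review; inconclusive = activation above 40% but not a hit on visual review; inactive = activation not above 40% and no visual hit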;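 also: percent activation is computed from the nuclear over cytoplasmic p65 intensity ratio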
IL1B cytotox = HUVEC cytotoxicity counter-screen, IL-1B stimulated; HUVEC cell count loss, Hoechst imaging; cell count reduction, % at 2 µM; 94,000 compounds, 0.41% hits; AID 845;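 active = cell count reduction more than 3 SD above the screen-wide mean, cut at about 70% in these data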
Each line names hits and unclear results; the compound was inactive in the other large screens.

O=C(CSc1nnc(Cn2nnc(-c3ccccc3)n2)n1-c1ccccc1)Nc1ccccc1	none
CC12CC(NC(=O)N1c1cccc(C(=O)NCc3ccc4c(c3)OCO4)c1)c1cc(Cl)ccc1O2 (stereo not drawn)	Cav32 inh -3.7
COc1ccc(C2=CC(c3c(C)nn(-c4ccccc4)c3Cl)n3nnnc3N2)cc1OC (stereo not drawn)	none
Nc1cc2nc3ccccc3oc-2cc1=O	none (no result: NFkB transloc inh, IL1B NFkB pot, IL1B cytotox)
CCOC(=O)c1cc(C)n(CCc2ccccc2)c1C	Cav32 inh -3.76
CC(C)CCNc1nnnc2c1sc1nc(N3CCOCC3)c3c(c12)CC(C)(C)SC3	Cav32 inh -4.8
Cc1cc2cc(CN(C(=O)C3CC3)C3CCCC3)c3nnnn3c2cc1C	Cav32 inh -4.9 (no result: NFkB transloc inh, IL1B NFkB pot, IL1B cytotox)
CC(C)C(=O)Nc1cccc(NC(=S)NC(=O)c2ccc([N+](=O)[O-])cc2)c1	Cav32 inh -4
CCc1ccc2c(c1)cc(CN(C(=S)Nc1cccc(C)c1)C1CC1)c1nnnn12	none
Nc1[nH]n2c(=O)c3c(nc2c1N=Nc1ccccc1)CCCC3	Cav32 inh -9.6
CC(C)CNC(=O)c1ccc(COc2ccc(Cl)cc2Cl)o1	Cav32 inh -4.51
O=c1cc(C(F)F)oc2c1ccc1ccccc12	none (no result: NFkB transloc inh, IL1B NFkB pot, IL1B cytotox)
CCCCCOC(=O)Nc1nnc(CCCCC)s1	IL1B cytotox 90.2
O=C(CSc1ncccc1-c1nc2ccccc2[nH]1)N1CCN(c2ccccc2F)CC1	IL1B cytotox 85
Cc1ccc(C2/C(=C(/O)c3ccc(Br)cc3)C(=O)C(=O)N2Cc2ccco2)o1 (stereo not drawn)	none
Cc1c(Cl)cccc1Nc1nc(N)nc(CN2CCc3ccccc3C2)n1	Cav32 inh -4
O=C(NCCc1nc(-c2ccccc2Cl)no1)C1CCCCC1	none (no result: NFkB transloc inh, IL1B NFkB pot, IL1B cytotox)
COc1ccc(C(C(=O)NC2CCCCC2)N(C(=O)c2sc(C)nc2C)c2ccccc2C)cc1 (stereo not drawn)	none
Cc1ccc(S(=O)(=O)Oc2ccc(/C=N/NC(=O)c3nn(C)cc3Cl)cc2)cc1	none
COC1=C(OC)C(=O)C(CCCCCCCCCCO)=C(C)C1=O	none (no result: NFkB transloc inh, IL1B NFkB pot, IL1B cytotox)
COc1cccc(Oc2cn[nH]c2-c2ccc(OC)cc2O)c1	Cav32 inh -4.9
CS(=O)(=O)Nc1ccc(N2CCCCC2)c(Cl)c1	none
COc1cccc(-c2nc(CS(=O)(=O)CC(=O)NCCCN3CCc4ccccc4C3)c(C)o2)c1	Cav32 inh -5.7
Cc1ccc(SCCNS(=O)(=O)c2ccc3c(c2)OCCO3)cc1	Cav32 inh -6.9
CCn1c(SCc2nc3ccccc3[nH]2)nnc1-c1ccc(OC)cc1	none
CC(=O)NS(=O)(=O)c1ccc(NC(=O)NC2CCCCC2)cc1	none
COc1ccc(CCNC(=O)COc2ccc(S(=O)(=O)N3CCOCC3)cc2)cc1OC	Cav32 inh -4.3
Cc1nn(C)c(C)c1NC(=O)CSc1nnc(C)n1-c1ccccc1	none (no result: NFkB transloc inh, IL1B NFkB pot, IL1B cytotox)
COc1ccc(C(C)=O)cc1CSCCC#N	none
CC(C)N1CC=C2C(C#N)=C(N)C(C#N)(C#N)C(c3ccccc3)C2C1 (stereo not drawn)	none
Cc1cccc(NC(=S)c2nc3ccccc3s2)c1	none (no result: Cav32 inh)
Cc1ccc(N(CC(=O)Nc2ccc(S(=O)(=O)N3CCOCC3)cc2)S(C)(=O)=O)cc1C	none
Cc1sc2ncnc(N3CCCCC3)c2c1C	none
COc1ccc(C(C)=O)cc1CSc1nc2cc(Cl)ccc2o1	IL1B cytotox 88.1
CCC(=O)Nc1ccccc1C(=O)NC1CCCCC1	none
CCOc1ccccc1N(CC(=O)N1CCOCC1)S(=O)(=O)c1ccc(SC)cc1	none
Cn1c(/C=N/c2nc3ccccc3[nH]2)nc2ccccc21	none
O=S(=O)(c1ccc2c(c1)nc(COc1ccc(Cl)cc1)n2CC1CCCO1)N1CCOCC1 (stereo not drawn)	none
CS(=O)(=O)N(Cc1ccccc1)c1ccc(C(=O)N2CCN(c3cccc(Cl)c3)CC2)cc1	none
Cc1cc(SCC(=O)c2ccc3c(c2)OCO3)nc2ccccc12	NFkB transloc inh 57
Cn1c(/C=N/NC(=O)c2ccccc2Br)nc2ccccc21	Cav32 inh -4.3
CCCCn1nc2cc(C(=O)NCc3ccc(OC(F)(F)F)cc3)ccc2c1OC	none
Brc1ccccc1-c1nnc2sc(Cc3ccccc3)nn12	IL1B NFkB pot 59
CCN1CCCC1Cn1cnc2c([nH]c3cccc(Cl)c32)c1=O (stereo not drawn)	NFkB transloc inh 30
CC(C)c1ccc(N(CC(=O)Nc2ccc(S(=O)(=O)N3CCOCC3)cc2)S(C)(=O)=O)cc1	Cav32 inh -7.91
COc1ccc(CCNC(=O)Cn2cnc3c(nnn3Cc3ccccc3F)c2=O)cc1OC	none
COCC(=O)n1nc(-c2ccc(Cl)cc2)nc1NCc1ccc(F)cc1	none
CC(C)OC(=O)CSc1nnc(CNc2ccc(Cl)cc2)n1Cc1ccccc1	Cav32 inh -6.7
COc1ccc(S(=O)(=O)N(CC(=O)NCC2CCCO2)c2ccc(F)cc2)cc1OC (stereo not drawn)	none
Cc1cccc(C)c1NC(=O)CSc1nnc(Cn2nnc(-c3ccccc3)n2)n1-c1ccccc1	Cav32 inh -6.2
NNC(=O)CN1C(c2ccc(Cl)cc2)=Nc2ccc(Br)cc2C1c1ccccc1 (stereo not drawn)	Cav32 inh -9.9
Cc1cc(C(C)(C)C)oc1C(=O)N(CC(=O)NC1CCCC1)c1c(C)cccc1C	Cav32 inh -1.6
O=C(Nc1cccc(Cl)c1)N(Cc1nc2ccccc2c(=O)[nH]1)C1CCCC1	Cav32 inh -6
Cc1ccc(NC(=O)C2=C(O)c3ccccc3N(C)S2(=O)=O)cc1	none (no result: NFkB transloc inh, IL1B NFkB pot, IL1B cytotox)
Cc1cc(=O)n2nc(-c3ccc(C(F)(F)F)cc3)sc2n1	none
O=C(c1cccc2ccccc12)N1CCC(N2CCN(c3ccccc3)CC2)CC1	none
C=C1CCN([C@@H](C)C(=O)NCc2ccc(Cl)cc2)S(=O)(=O)c2ccccc21	none (no result: NFkB transloc inh, IL1B NFkB pot, IL1B cytotox)
COc1ccc(C(c2nnnn2CS(=O)(=O)c2ccc(C)cc2)N2CCN(Cc3ccccc3)CC2)cc1 (stereo not drawn)	none
Cc1ccc(NC(=O)C2(NC(=O)c3cccc(N4C(=O)CSC4c4ccccc4)c3)CCCCC2)cc1 (stereo not drawn)	Cav32 inh -6.9
CCCCn1c(NCc2ccccc2O)nc2ccccc21	none
CC12CCC(C(=O)N3CCN(Cc4ccccc4)CC3)(OC1=O)C2(C)C (stereo not drawn)	none
O=C(O)c1cnc(-c2ccccc2)nc1Sc1ccccc1Cl	Cav32 inh -6.4
O=C(Cn1nnc(-c2ccc(Cl)cc2)n1)NC1CC2CCC1C2 (stereo not drawn)	Cav32 inh -4.59
CC(C)OC(=O)c1c(NS(=O)(=O)c2ccccc2)sc2c1CCCC2	Cav32 inh -8
CCCCCCCCS(=O)c1sc2nc3c(cc2c1N)CCCC3 (stereo not drawn)	Cav32 inh -4.8
CC(Sc1nnc(Cc2cccs2)n1C1CCCCC1)C(=O)N1CCc2ccccc21 (stereo not drawn)	Cav32 inh -6.5
Cc1nc2nc3c(cn2n1)C(=O)CCC3	none (no result: Cav32 inh)
COc1cccc(-c2nc(CS(=O)(=O)CC(=O)NCCCOC(C)C)c(C)o2)c1	IL1B cytotox 95
Cc1ccc(N=Nc2c(N)[nH]n3c(=O)cc(-c4ccccc4)nc23)cc1	Cav32 inh -7.5
Cc1nn(Cc2cccc(F)c2)c(C)c1NC(=O)c1ccc(COc2ccccc2Cl)cc1	Cav32 inh -4.56
